The supplement of paper PMC11417369
± gives the standard deviation of the averaged measurements. Over roughly 25,000 sequences, “ln(normalized median fluorescence intensity)” has its median near 8.9; the highest 2% begin near 10. This excerpt belongs to a sample that is enriched for the highest values.

Tested on: PfAP2-LT AP2 domain (GST-tagged)
Experiment: gcPBM binding intensity (ln(normalized median fluorescence intensity)); higher = stronger DNA binding
Procedure, shortened: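 An Agilent 4 × 180k array of primer-extended double-stranded 36-bp intergenic genomic probes, with negative controls, was incubated for 1 h with GST-tagged P. falciparum DNA-binding domains expressed in E. coli. Alexa488 anti-GST antibody detected bound protein, scanned at 488 nm. Binding intensity is the highest Masliner-normalised natural-log median intensity across replicate spots of either probe orientation.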

| Sequence | gcPBM binding intensity (ln) |
| --- | --- |
| TGATAATAAGCATACACACACACACTAAAAAAAAAA [CACACA_site6478] | 9.94 ± 0.38 |
| AACCATTGGGAAAGGGTGCACATATATATATATATA | 10.09 ± 0.099 |
| ATATAAGTATAATTATGTACTTATACTTATATAAAT [XGTACX_site5585] | 8.62 ± 0.41 |
| TTATATTAAACAAACACACACATATATATATATATA [CACACA_site2382] | 9.54 ± 0.49 |
| TATAGATACAGATACACACACACACCGACATATATA [CACACA_site5832] | 10 ± 0.22 |
| GCTAAAAGTATATGCACACACATATAGATGCACATA [CACACA_site6868] | 9.34 ± 0.33 |
| ATAAAGCACACCGACACACACATATTTATATTTATA [CACACA_site6620] | 9.68 ± 0.43 |
| TAAAAGTTAATATAAACACACAAAAATTAATAAATA [CACACA_site6316] | 8.73 ± 0.45 |
| TATAAAAGGAAACACACACACATATATATATATATA [CACACA_site939] | 10.2 ± 0.32 |
| AAAAAATTATATAATAATAGAACTATACATTTTATT [GTGCAC_negctrl_site645] | 8.44 ± 0.47 |
| TGTATATATTTGTGCACACCAAAGTTTGATTTTATT [CACACA_site1860] | 9.3 ± 0.42 |
| TACACAAGAAAATTCACACACACACCCATATATATA [CACACA_site3879] | 10.12 ± 0.092 |
| AAAATGAACAAACACACACACATATATATATATATA [CACACA_site2403] | 10.27 ± 0.057 |
| TTTATTAATGGACACACACACACACCCAAAATAAAA [CACACA_site4294] | 10 ± 0.13 |
| TTCTATTCACATTTTACACACGTCCATCGCATTTTA [CACACA_site3453] | 9.44 ± 0.46 |
| AATAAAAAGGAACACACACACACACCGATATATATA [CACACA_site5895] | 10.08 ± 0.085 |
| TAAACAGACATACATACACACATACATACAGACATA [CACACA_site6997] | 9.61 ± 0.37 |
| AAAAAACACGGACACACACACATATACATACATACA [CACACA_site5470] | 9.98 ± 0.41 |
| GAGCACCAAAATATATGTACATATGATAAATGTGAA [XGTACX_site1130] | 8.96 ± 0.51 |
| TTTTTTTTTTTTTTTTGTACACATAATATGAATAAT [XGTACX_site2661] | 8.57 ± 0.32 |
| TTTTTTTTTGTTAGTTGTACGTTAAATGAATTTACT [XGTACX_site7675] | 8.67 ± 0.57 |
| AAAAAAAAAAAAAAAACACACATATATGTATATATA [CACACA_site3276] | 8.92 ± 0.35 |
| TATATCTATAATATTACACACATATATTTATATTTT [CACACA_site7595] | 8.95 ± 0.33 |
| CAAAACATTTTATCTACACACATATATAAATAAATA [CACACA_site3220] | 8.88 ± 0.38 |
| ACCATTTGTAGGTAAACACACATTATTATTAATATC [CACACA_site2635] | 8.93 ± 0.4 |
| AAATAAATACTAGGCACACACACATATATATATATA [CACACA_site2079] | 10.1 ± 0.15 |
| TATAAATATACAAAGGTGCATAAAAAGTTATGTTTT [GTGCAC_site9832] | 8.72 ± 0.44 |
| CCTTTCACATATAATACATGCATTATTATATATGAA [TGCATGCA_site287] | 8.7 ± 0.23 |
| AAAAATTTGGCATACACACACACACCCACACCCACA [CACACA_site587] | 10.03 ± 0.042 |
